Sampled rows, rich in hits. Any-hit rate of the full collection: about 1.1%.
TrxR1 substrate = substrates of rat thioredoxin reductase 1. hit rate 0.01% among 390,000. O89049. purified TrxR1 substrate turnover, NADPH consumption readout. Potency, µM (doses to about 114 µM), without a hit: at the highest dose activity change, negative = substrate turnover; further: potency means the concentration at half of the fitted maximal effect; nearly all actives have a fitted effect of over 50% in size
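Rat TrxR1, dispensed at 90 nM, was prereduced with 400 uM NADPH (final) for 5 min at ~22 deg C, then incubated with compound 15 min before 400 uM selenite. A first-read NADPH fluorescence drop versus no-compound background flagged substrates.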
a7 integrin act = integrin-mediated muscular dystrophy alleviation activation | alpha7betagal myoblasts, beta-gal FDG fluorescence, 48 h | Potency, µM (highest dose often 38.3 µM), inactives show at the highest dose activation, actives largely listed as activators | hit rate 0.064% among 350,000;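 further: potency means the concentration at half of the fitted maximal effect; 100% = response of the positive control SU9516; nearly all actives have a fitted effect of over 60% in size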
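Alpha7betagal+/- myoblasts (passage 13) were plated 16-24 hr, then exposed to compounds (1:260 dilution of DMSO stock) for 48 hours at 37C. After MPER lysis, β-galactosidase reporter activity was read as FDG fluorescence (ex 480/em 540) after 30 minutes.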
TrxR1 inh = blocks rat thioredoxin reductase 1 | O89049 | recombinant rTrxR1, NADPH fluorescence consumption, selenite substrate | Potency, µM (top dose mostly 114 µM), without a hit: at the top dose activity change, negative = inhibition, usual class: inhibitors | hit rate 1% among 390,000 | AID 588453; further: potency means the concentration at half of the fitted maximal effect; nearly all actives have a fitted effect of over 65% in size
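Rat TrxR1 (90 nM in the dispensed reagent) was pre-reduced with 400 uM NADPH for 5 min at room temperature, then incubated with compound for 15 min. After 400 uM selenite was added, NADPH fluorescence (Ex 340/Em 450 nm) was followed for 8 min.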
PI4K2A block = blocks human PI4K2A kinase activity; Q9BTU6; purified PI4K2A, ADP-Glo luminescence, 1 h; active compounds read low; activity change, negative = inhibition, % at 76.9 µM; hit rate 0.13% among 420,000; AID 1346378; in the data active means activity change below about -50%; inconclusive means mostly about -30% to -49%;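 further: -100% = wells without enzyme as full effect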
Target sequence (Q9BTU6 whole entry, looked up): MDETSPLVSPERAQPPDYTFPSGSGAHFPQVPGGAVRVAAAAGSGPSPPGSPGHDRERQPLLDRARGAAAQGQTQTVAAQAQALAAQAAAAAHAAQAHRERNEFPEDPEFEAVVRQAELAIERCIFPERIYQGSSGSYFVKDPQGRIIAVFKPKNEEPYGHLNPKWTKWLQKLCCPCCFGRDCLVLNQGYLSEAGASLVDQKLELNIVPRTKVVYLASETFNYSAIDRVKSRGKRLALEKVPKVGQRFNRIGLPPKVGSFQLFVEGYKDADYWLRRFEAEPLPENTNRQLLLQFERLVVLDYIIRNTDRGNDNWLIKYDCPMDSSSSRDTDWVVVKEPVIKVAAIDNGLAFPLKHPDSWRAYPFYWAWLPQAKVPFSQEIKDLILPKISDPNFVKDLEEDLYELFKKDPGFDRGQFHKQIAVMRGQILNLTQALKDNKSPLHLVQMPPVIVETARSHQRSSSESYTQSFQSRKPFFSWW
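ADP-Glo luminescence measured ADP generated by PI4K2A enzyme (4 ug/mL before mixing) with 1.2 mM PI substrate (pre-mix) and 300 microM ATP (pre-mix). Tris pH7.5 buffer with MgCl2, Triton X-100; 1 h reaction at ambient temperature.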
LDHA inh = LDHA (human) enzyme inhibition. P00338. purified LDHA, NADH/diaphorase-resazurin fluorescence; active compounds read low. activity change, % (values are at about 110 or 230 µM). hit rate 0.15% among 480,000; in the data active means activity change below about -30%; inconclusive means mostly about -25% to -30%;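 further: plate controls were DMSO wells for no effect and wells without enzyme for full effect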
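LDH5 2 nM; NADH 0.06 mM, pyruvate 0.2 mM; 200 mM Tris pH 7.4, EDTA, Tween-20; 5 min RT. Detection: diaphorase 0.133 mg/mL + resazurin 37 µM, fluorescence ex540/em590 at 0 and 20 min; normalized to enzyme-free and DMSO wells.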
GALK inh = galactokinase (human) inhibition; P51570; Purified GALK, Kinase-Glo residual ATP luminescence; Potency, µM (top dose mostly 57.5 µM), inactives show at the top dose activity change, negative = inhibition, hits mostly inhibitors; hit rate 0.007% among 270,000; further: potency means the concentration at half of the fitted maximal effect
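Quantitative HTS: GALK 5 nM, ATP 35 uM, galactose 100 uM, 1 h room temperature, then luciferase-based ATP detection.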
The depositor's hits bear a star; i = inactive; ? = inconclusive; . = no result shown; [ ] = dose if it differs, or a comment. Unless noted, the call rests on the fitted dose curve; in most records, active means well fitted curve in the direction sought with a large enough effect; inconclusive means small, poorly fitted or top-dose-only effect, or another doubt; inactive means no such curve, though single readings can be large; an effect the other way counts as inactive or inconclusive. Unless noted, on the % scale 0 is the no-effect control and ±100 the full control effect.

SMILES	TrxR1 substrate	a7 integrin act	TrxR1 inh	PI4K2A block	LDHA inh	GALK inh
C=CC(=O)N1C/C(=C/c2ccc(F)cc2)C(=O)/C(=C\c2ccc(F)cc2)C1	-8%	-3%	25µM*	-13	-6	.
CC(=O)Nc1ccc2c(c1)C(=O)c1ccccc1C2=O	5%[57.1 µM]	16%	12%[57.1 µM]	7	6	-1%
N#CC1=C(SCc2ccccc2Br)NC(=O)C(C#N)C12CCCCC2 (stereo unspecified)	.	.	.	.	-3	.
Nc1ccc(C(=O)Nc2ccc3cc(S(=O)(=O)O)ccc3c2)cc1	-10%	-5%	-7%	-8	-6	.
CCC(C)c1ccc(S(=O)(=O)N2CCN(CC(O)CN3CCOCC3)CC2)cc1 (stereo unspecified)	6%	-6%	22%	5	-33*	.
CCCCn1nc(C(=O)Oc2ccc3c(C)cc(=O)oc3c2)c2ccccc2c1=O	569%	18%	79µM*	-5	-1	-2%
COC(=O)c1ccccc1NC(=S)NC(=O)c1ccccc1C	6%	-34%	11µM*	13	-4	-2%
Cc1ccc(/C=C/c2nc3ccccc3[nH]2)cc1	22%[57.1 µM]	.	12%[57.1 µM]	-67*	-2	.
CCOC(=O)c1ccc2c(c1)C1C=CCC1C(C(=O)OCC)N2 (stereo unspecified)	2%	-26%	40µM*	-13	2	6%
CC(=O)Nc1ccc2nc(-c3ccc(Br)o3)[nH]c2c1	-2%	10%	11µM*	-2	13	-1%
CN1CCN(CC(=O)Nc2ccccc2Oc2ccccc2)CC1	-8%	-12%	10%	3	-2	-1%
O=[N+]([O-])c1ccccc1S(=O)(=O)NCc1ccco1	-1%	-7%	1%	1	-4	0%
NC(=O)C1CCN(C(=O)c2cc(C3CC3)nc3ccccc23)CC1	.	.	.	.	-12	.
Cn1c(/C=C/c2ccccc2)nc2ccccc21	82%	-6%	38%	-66*	-3	24%
COC(=O)CNC(=O)C1Nc2ccccc2C2C=CCC12 (stereo unspecified)	4%[57.1 µM]	7%	8.9µM*	-10	11	.
C=CCNc1nc(-c2ccc(CNC(=O)C(C)(C)C)s2)cs1	.	.	.	.	7	.
c1ccc(-c2ccc3[nH]ccc3c2)cc1	10%[57.1 µM]	11%	20%[57.1 µM]	1	-1	.
COc1ccc(OC)c(C2=NOC(C(=O)NCc3ccco3)C2)c1 (stereo unspecified)	4%	0%	28µM*	0	4	2%
CN(CCCCOc1ccc2ccccc2c1)CCCCOc1ccc2ccccc2c1	.	.	.	.	3	.
CCOC(=O)c1cn(C)nc1S(=O)(=O)N1CCCC1	.	.	.	.	2	.
Cc1ccc(NC(=O)c2nc(S(=O)(=O)Cc3ccccc3F)ncc2Cl)cc1C	-6%	.	3.2µM*	.	-3	.
Cc1c(C)c2ccc(O)c(CN3CCCC3)c2oc1=O	i	4%	?	-1	-3	.
COc1ccc(/C=C/C(=O)c2ccc([N+](=O)[O-])o2)cc1OC	-15%	-42%	14µM*	-9	4	.
COc1cc(O)c(C(C)=O)c(OC)c1	6%	.	22%	2	2	.
Cn1nc(C(=O)N2CCN(c3cccc(Cl)c3)CC2)c2ccccc2c1=O	.	.	.	.	7	.
SMILES	TrxR1 substrate	a7 integrin act	TrxR1 inh	PI4K2A block	LDHA inh	GALK inh
Cc1c(CC(=O)NCCc2ccccc2F)c(=O)oc2cc(O)c(Cl)cc12	915%	.	71µM*	-3	5	.
C=CCn1c(O)c(N=NC(=O)CNC(=O)/C=C/c2ccc(OC)cc2)c2ccccc21	-9%	31%	8%	8	-8	5%
COc1ccc(O)c(C(c2c(C)[nH][nH]c2=O)c2c(C)[nH][nH]c2=O)c1	-2%[57.1 µM]	-5%	16%[57.1 µM]	-62*	24	9%
c1cc2nc(C34CC5CC(CC(C5)C3)C4)[nH]c2cn1	3%	2%	6%	1	-33*	0%
CCC(=O)Nc1cccc(NC(=S)NC(=O)c2ccc(C)cc2)c1	0%	-14%	?	-2	-7	2%
CCNS(=O)(=O)c1ccc(NC(=O)Cc2ccc(F)cc2)cc1	8%	2%	12%	1	-11	-7%
CC1OC(CC(=O)O)CC2=C1C(=O)c1c(O)cccc1C2=O (stereo unspecified)	-94%[57.1 µM]	?	-112%[57.1 µM]	-59*	45	.
O=C(O)c1ccccc1NS(=O)(=O)c1cccc(-n2sc3ccccc3c2=O)c1	-11%	41%	92%	-18	-71*	-1%
COc1ccc(S(=O)(=O)N2CCN(CC(=O)Nc3c(C)n[nH]c3C)CC2)cc1OC	-8%	-4%	-22%	-9	-36*	.
CC(C)(C)NC(NC(=O)c1ccccc1Cl)C(Cl)(Cl)Cl (stereo unspecified)	.	.	.	.	-8	.
CC(C)(C)c1ccc(C(=O)NC(Cc2c[nH]c3ccccc23)C(=O)O)cc1 (stereo unspecified)	.	.	.	.	7	.
NNS(=O)(=O)c1ccc2c(c1)Cc1cc(S(=O)(=O)NN)ccc1-2	-10%	4%	-17%	-9	-35*	1%
CCOC(=O)Nc1ccc2c(c1)N(C(=O)CCN(CC)CC)c1ccccc1S2=O (stereo unspecified)	5%[57.1 µM]	-30%	28µM*	10	2	-1%
O=C(N/N=C/C=C\c1ccco1)c1cccs1	-3%[57.1 µM]	-19%	?	-18	9	1%
Cc1ccc(S(=O)(=O)CCC(=O)NCc2ccc(Cl)cc2)cc1	-8%	13%	-7%	-2	-2	0%
O=C(COC(=O)c1nc(Cl)c(Cl)c(Cl)c1Cl)NCc1ccccc1	-8%	-25%	45µM*	-3	0	.
Cc1cc(=O)n2c(C(=O)Nc3ccc(C(=O)OC(C)C)cc3)c(C(=O)Nc3ccccc3)sc2n1	-2%	-63%	50µM*	4	-3	0%
CC(=O)N=c1nc(-c2ccccc2)n(-c2ccccc2)s1	-1%	.	10%	.	-32*	.
O=C1c2oc3ccccc3c(=O)c2C(c2cccs2)N1CCCN1CCOCC1 (stereo unspecified)	-8%	-10%	40µM*	8	3	0%
COc1cccc(/C=C/c2nc(C#N)c(N3CCC(C(N)=O)CC3)o2)c1	i	.	79µM*	-4	-2	.
CC(=O)c1cccc(NC(=O)c2ccc(OC3CSC3)cc2)c1	5%	11%	17%	5	-2	-1%
CCN(CC)c1ccc(NC2=C(Cl)C(=O)c3ccccc3C2=O)cc1	-11%	-20%	2.5µM*	-22	22	3%
Cc1ccc(C(=O)NNC(=S)NC(=O)COc2ccccc2)cc1	6%	-12%	40µM*	-4	-3	-2%

Assay outcomes (PubChem BioAssay)
